Assay outcomes (PubChem BioAssay)
D2 PAM-1: potentiates the human D2 dopamine receptor allosterically; DiscoveRx D2 beta-arrestin cells, luminescence, 90 min; 100% = 57 uM dopamine signal; potentiation, % (test concentration not listed); P14416; actives 0.23% (n = 360,000); in the data active means potentiation above about 50%; inconclusive means mostly about 30% to 49%
Target sequence (P14416 whole entry, looked up): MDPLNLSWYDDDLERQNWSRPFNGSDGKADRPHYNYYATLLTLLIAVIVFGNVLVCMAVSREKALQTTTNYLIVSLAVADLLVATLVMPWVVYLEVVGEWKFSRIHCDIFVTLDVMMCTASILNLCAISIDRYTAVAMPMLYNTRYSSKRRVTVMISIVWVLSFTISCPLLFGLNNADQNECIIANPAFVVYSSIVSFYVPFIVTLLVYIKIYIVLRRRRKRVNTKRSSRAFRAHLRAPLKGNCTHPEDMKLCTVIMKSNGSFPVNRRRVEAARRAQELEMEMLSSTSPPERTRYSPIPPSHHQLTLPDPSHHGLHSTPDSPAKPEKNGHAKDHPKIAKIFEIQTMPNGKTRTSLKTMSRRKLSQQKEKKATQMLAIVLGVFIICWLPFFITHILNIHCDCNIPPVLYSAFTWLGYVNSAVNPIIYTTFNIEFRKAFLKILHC
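PathHunter D2 cells, attached overnight at 37 deg C, received compound in DMSO plus dopamine at EC20 (50 nM final) for 90 min at 37 deg C. Beta-arrestin recruitment was read as luminescence after 1 h with detection reagent at ambient temperature.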
D2 ag-1: D2 dopamine receptor (human) agonism | P14416 | HEK293 T-REx D2 cells, calcium flux agonist mode | activation, % at 2 µM | actives 0.53% (n = 340,000);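 active means activation over 3 SD above normal in the single-dose calcium agonist read, cut at about 30% in these data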; further: 0% is about no effect
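Calcium-flux readout, 1 cycle/sec over 180 s following compound pin transfer, in inducible HEK293 Trex D2 cells (force-coupled); dopamine controls included. Positive calcium responses during this window marked compounds as potential agonists.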
D2 PAM-2: D2 dopamine receptor (human) potentiation; P14416; HEK293 T-REx D2, calcium flux, EC20 dopamine potentiation; potentiation, % at 10 µM; actives 0.34% (n = 340,000); AID 485347;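 active means potentiation over 3 SD above the plate norm, cut at about 30% in these data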; further: 0% is about no effect
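Tetracycline-induced Hek293 Trex D2 cells, force-coupled to calcium, loaded with no-wash calcium dye. Compound added with 180 s kinetic read for agonism, then EC20 dopamine and a further 180 s read for potentiation.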
D2 ag-2: agonists of human D2 dopamine receptor (beta-arrestin); DiscoveRx PathHunter D2 beta-arrestin, luminescence, 90 min; 100% = 57 uM dopamine signal; actives 0.084% (n = 360,000); activation, % (no concentration beside the values); P14416; in the data active means activation above about 40%; inconclusive means between about 15% and that limit
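Agonist mode: compounds alone added to overnight-plated D2 PathHunter cells for 90 min at 37 C, with 57 uM final dopamine (EC100) defining full response. Beta-arrestin recruitment detected by chemiluminescent reagent, read after 1 h at ambient temperature.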
D2 antag: antagonizes the human D2 dopamine receptor. P14416. HEK293 TREx D2 cells, calcium flux, dopamine EC80. inhibition, % at 10 µM. actives 2% (n = 340,000). AID 485344; in the data active means inhibition above about 30%; inactive means below that, where a call was filed; further: 0% is about no effect
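Tetracycline-induced HEK293 T-REx cells expressing D2 force-coupled to calcium signalling were dye-loaded, exposed to compound for 180 s, then challenged with an EC80 of dopamine; calcium flux was followed kinetically for a further 180 s.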
* = called active by the depositor; ? = inconclusive; . = no result shown; ! = not confirmed by another sample. In the library only some 2.4% were active in any assay of this set; here they are far more common.

SMILES	D2 PAM-1	D2 ag-1	D2 PAM-2	D2 ag-2	D2 antag
NC(=O)C1CCN(Cc2ccc(OCc3ccccc3)cc2)CC1	-6	1	12	-6	-5
Cc1ccc(C(=O)N/N=C\c2cc3c(cc2Br)OCO3)s1	-10	-1	-31	-3	66*
COc1ccc(NC(=S)N(CCCN2CCCC(C)C2)Cc2cccs2)cc1 (configuration not stated)	-23	0	.	-3	49*
COc1ccc(N(CC(=O)Nc2cccc(C(C)=O)c2)S(=O)(=O)c2ccccc2)c(OC)c1	.	0	1	.	.
Oc1ccc(/C=N/N=C/c2ccc(O)c(O)c2)cc1O	4	0	7	10	12
COc1ccccc1COC(=O)c1cccc(S(=O)(=O)N2CCCC2)c1	-28	0	7	-3	42*
CC(C)COc1ccc(C(=O)Nc2onc3c2CCCC3)cc1	.	-1	5	.	.
Cc1ccc(OCCCNCCO)c(Br)c1	-29	1	-14	0	39*
CCC(C)NC(=O)COC(=O)c1cc([N+](=O)[O-])ccc1Sc1nc(C)cs1 (configuration not stated)	51*	1	-4	0	12
CCc1ccc(NC(=O)N(Cc2ccc(C)cc2)Cc2cccn2-c2nnc(N3CCCC3=O)s2)cc1	.	0	-11	.	.
CCSc1nc2ccccc2n1CCC(=O)O	4	-2	-7	-2	45*
Cc1cccc(Cc2c(C)nc3nc(SCC(=O)O)nn3c2C)c1	-4	0	47*	-4	-6
Cc1cccc(C)c1NC(=O)N1C2CCCC1CC(NC(=O)C(C)(C)C)C2 (configuration not stated)	-6	0	14	0	38*
Cc1ccc(NC(=O)C(C)OC(=O)/C=C/c2ccccc2)cc1S(=O)(=O)N1CCOCC1 (configuration not stated)	-4	0	41*	-3	1
COc1cc(/C=C/c2nc(C#N)c(NC3CCCCC3)o2)cc(OC)c1OC	.	-1	3	.	.
CCc1noc(C)c1C(=O)NNC(=O)c1cc(OC)c(OC)c(OC)c1	-6	0	-1	1	-10
COc1ccc(C(C)=O)cc1COC(=O)CSC(C)C(=O)Nc1cc(C)on1 (configuration not stated)	4	0	3	-3	2
COc1cc(OC)c(NS(=O)(=O)c2ccc3c(c2)CCCN3C(C)=O)cc1Cl	.	1	2	.	.
Cc1ccc(NC2=C(NCCO)C(=O)c3ccccc3C2=O)cc1	60*	0	10	8	-4
CC(=O)Nc1ccc(S(=O)(=O)N2CCC(c3nnnn3-c3ccccc3)CC2)cc1	.	1	1	.	.
O=C(NC1=NCCS1)c1cc(-c2cccnc2)nc2ccccc12	0	1	-2	-2	33*
CCOc1ccc(OCC)c(NC(=O)CN(C)S(=O)(=O)c2ccc3[nH]c(=O)oc3c2)c1	.	0	-9	.	.
CCN(C(=O)CSc1ncc(S(=O)(=O)c2ccc(C)c(Cl)c2)c(=O)[nH]1)c1cccc(C)c1	.	1	3	.	.
Nc1ccc(-c2nc3ccc(-c4nc5ccccc5o4)cc3[nH]2)cc1	65*	0	2	3	-21
COc1ccc(-c2noc(C3CCCN(S(=O)(=O)c4cccc(Cl)c4)C3)n2)cc1OC (configuration not stated)	-3	1	13	-3	-1
SMILES	D2 PAM-1	D2 ag-1	D2 PAM-2	D2 ag-2	D2 antag
O=C(CC1COc2ccccc2O1)NCc1ccccc1 (configuration not stated)	-2	-1	-6	-2	3
Cc1ccc(C(=O)NC(=S)NNC(=O)c2ccc([N+](=O)[O-])cc2)cc1	-2	2	0	-2	33*
O=C(O)CC(c1ccc(Br)cc1)N1Cc2ccccc2C1=O (configuration not stated)	1	0	1	-2	42*
CCOc1ccc(NC(=O)c2nnn(-c3ccc(F)c(Cl)c3)c2C)cc1	.	1	3	.	.
C[C@@H]1C2CC(C/C2=N\NC(=O)c2ccncc2)C1(C)C (some centres not stated)	-5	0	2	-3	36*
N#Cc1ccc(CSc2nc(N)cc(=O)[nH]2)cc1	-13	-1	2	0	-1
COc1ccc(C(CNC(=O)c2ccc(-c3ccccc3Cl)o2)N2CCOCC2)cc1 (configuration not stated)	-40	1	-39	-4	66*
Cc1cccc(NC(=O)c2nc[nH]c2C(=O)N2CCC(C)CC2)c1	-27	-1	-25	0	39*
C(#Cc1ccccc1)CN1CCCCC1	-21	0	-5	-3	-21
O=C(O)C1CCCCC1C(=O)Nc1ccccn1 (configuration not stated)	2	1	-8	-3	41*
CCOc1ccc(-c2nc(-c3cccnc3)no2)cc1	5	0	-4	-1	-18
COc1cccc(NC(=O)c2ccc3c(c2)CCCC3)c1	-20	0	-6	0	-5
O=C(NCCC(=O)N(Cc1ccco1)Cc1cccs1)c1ccc(Br)cc1	-5	-3	-18	-3	41*
CC(=O)c1cccc(NC(=O)CC(c2ccc(C)cc2)N2Cc3ccccc3C2=O)c1 (configuration not stated)	.	-1	-7	.	.
COC(=O)c1ccccc1NC(=O)c1cc2cc(C)ccc2n1C	.	.	-5	.	.
O=C(CN1C(=O)NC(Cc2ccccc2)C1=O)Nc1ccc(F)cc1 (configuration not stated)	-1	0	-3	1	-14
CCn1c(=O)c(C(=O)NNC(=O)c2ccccc2F)c(O)c2ccccc21	-5	48*	-9	3	21
C=CCc1ccccc1OCCNCc1ccccc1	-20	0	-12	3	69*
Cc1cc(NC(=O)c2ccccc2Cl)no1	2	0	26	-4	13
O=C(Nc1ccccc1)c1nc[nH]c1C(=O)N1CCc2ccccc2C1	-18	0	-27	2	10
Cc1cccc(NC(=O)Cn2c(=O)nc(-c3ccccc3)c3ccccc32)c1C	.	1	2	.	.
O=c1cc(N2CCN(Cc3ccccc3)CC2)[nH]c(=O)n1-c1ccc(Br)cc1	-4	1	0	-1	38*
COc1ccc(-c2cc(C(=O)Nc3c(C)nn(Cc4ccc(F)cc4)c3C)no2)cc1OC	.	0	-1	.	.
Cc1nc2sc(C(c3ccccc3)N3CCN(C)CC3)c(O)n2n1 (configuration not stated)	-5	-1	0	0	47*
Cc1cccc(CS(=O)(=O)CC2Nc3ccc(C(=O)NCc4ccccc4Cl)cc3NC2=O)c1 (configuration not stated)	.	-1	-1	.	.
COc1ccc(-n2cc(CNCCc3cscn3)c(-c3ccccc3Cl)n2)cc1	-22	0	-21	1	48*
COCC(C)n1c(SCc2ccc(OC)c(F)c2)nc2ccccc2c1=O (configuration not stated)	9	.	.	3	.
COCCCC/C(=N\OCCN)c1ccc(C(F)(F)F)cc1	-13	1	2	0	54*!
